HepG2 viability = HepG2 cytotoxicity, counter-screen for TGF-b inhibitors; HepG2 CAGA-GFP viability, ATP luminescence, 18 h; Potency, µM (series often up to 46.1 µM), for inactives: at the top dose activity change, negative = cytotoxicity, most hits filed as cytotoxic; actives 0.76% (n = 410,000); AID 588856; also: potency is read from the fitted curve at half-maximal effect
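HepG2 CAGA-GFP cells (1000/well, DMEM with 1% FBS) received compound, then TGF-beta at 500 pg/mL final, and were incubated 18 hours at 37 degrees C. Viability was read by CellTiter-Glo luminescence. Media-only wells were set as complete cell-killing and DMSO as no toxicity.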
S-ASM inh = inhibitors of human secretory acid sphingomyelinase. P17405. placental ASM, HMU-PC fluorogenic substrate, 60 min. Potency, µM (highest dose often 57.5 µM), for inactives: at the highest dose activity change, negative = inhibition, usual class: inhibitors. actives 0.006% (n = 340,000). AID 504937; also: potency is read from the fitted curve at half-maximal effect
Target sequence (P17405 47-631 limits assumed): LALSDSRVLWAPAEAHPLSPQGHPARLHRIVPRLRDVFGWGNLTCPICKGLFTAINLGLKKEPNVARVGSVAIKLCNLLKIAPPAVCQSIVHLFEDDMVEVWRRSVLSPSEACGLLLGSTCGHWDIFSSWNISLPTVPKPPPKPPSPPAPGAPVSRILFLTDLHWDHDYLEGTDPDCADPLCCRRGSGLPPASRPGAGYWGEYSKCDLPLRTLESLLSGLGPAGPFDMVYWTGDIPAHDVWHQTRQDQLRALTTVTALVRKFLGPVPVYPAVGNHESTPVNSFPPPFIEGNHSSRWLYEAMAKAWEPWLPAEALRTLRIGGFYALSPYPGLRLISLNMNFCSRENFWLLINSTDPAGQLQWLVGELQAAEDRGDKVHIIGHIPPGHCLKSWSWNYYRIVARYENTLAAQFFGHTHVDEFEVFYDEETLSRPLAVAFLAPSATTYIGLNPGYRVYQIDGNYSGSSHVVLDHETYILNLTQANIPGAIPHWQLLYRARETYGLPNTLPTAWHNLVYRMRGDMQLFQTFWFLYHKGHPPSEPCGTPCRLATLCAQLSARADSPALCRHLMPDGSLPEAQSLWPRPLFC
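Fluorescence read-out (Ex 386 nm, Em 447 nm) after stopping the reaction at pH 10. Enzyme: ASM from human placenta; substrate HMU-PC0, 9 uM final; 60 min, 37 °C. Compound preincubation 10 min, ambient temperature.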
TGFb inhibitor = TGF-b pathway inhibition; HepG2 CAGA-GFP TGF-b/SMAD3 reporter, GFP fluorescence, 18 h; TGF-beta stimulated, 500 pg/mL final; Potency, µM (series often up to 46.1 µM), inactives show at the top dose activity, negative = inhibition, hits mostly inhibitors; actives 1.2% (n = 410,000); AID 588855; also: potency is read from the fitted curve at half-maximal effect; % is scaled to controls: 0 for no effect and ±100 for the full control effect; nearly all actives have a fitted effect of over 65% in size
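GFP signal (ex488/em500-530) from TGF-beta-stimulated HEPG2 CAGA-GFP cells, 500 pg/mL final, 18 h at 37 degrees C in DMEM plus 1% FBS, normalized to unstimulated and DMSO-stimulated controls.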
TDP1 cell noCPT = qHTS for Inhibitors of human tyrosyl-DNA phosphodiesterase 1 (TDP1): qHTS in cells in absence of CPT. DT40 Tdp1-/- hTDP1 cells, no CPT, ATP luminescence, 48 h. Potency, µM (series often up to 46.2 µM), inactives show at the top dose activity change, negative = growth inhibition, usual class: inhibitors. actives 15% (n = 420,000); also: potency is read from the fitted curve at half-maximal effect; % is scaled to controls: 0 for no effect and ±100 for the full control effect; nearly all actives have a fitted effect of over 55% in size
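Chicken DT40 Tdp1-/- cells stably complemented with human TDP1 were seeded at 400 cells/well with DMSO in place of 20 nM camptothecin. After compound pinning, cells grew at least 48 hr at 37 °C; viability read by CellTiter-Glo luminescence.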
DT40 TDP1 CPT = DT40-hTDP1 cell growth loss with CPT; actives 12% (n = 420,000); AID 686979; Potency, µM (highest dose often 46.2 µM), for inactives: top-dose activity change, negative = growth inhibition, usual class: inhibitors; chicken DT40 Tdp1-/-;hTDP1 cells + 20 nM CPT, ATP luminescence, 48 h; also: potency is read from the fitted curve at half-maximal effect; % is scaled to controls: 0 for no effect and ±100 for the full control effect; nearly all actives have a fitted effect of over 55% in size
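Cell growth measured by CellTiter-Glo luminescence after a minimum 48 h, 37 C compound exposure with 20 nM CPT in Tdp1-knockout DT40 cells stably expressing hTDP1, seeded 400/well; qHTS titration format.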
IL-1B inflam inh = blocks inflammasome-driven IL-1 beta release. THP-1 LPS/ATP IL-1B secretion, AlphaLISA, 16 h; hits give low values. activity change, % at 57.5 µM. actives 4.7% (n = 360,000). AID 743279; in the data active = activity change below about -50%; inconclusive = mostly about -30% to -49%; also: % is scaled to controls: 0 for no effect and ±100 for the full control effect
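THP-1 cells pretreated 1 hr with compounds (up to 57.5 uM final), then stimulated with LPS (250 ng/mL final) plus ATP (1.25 mM final); secreted IL-1B measured by AlphaLISA after 16 hr, decreased signal indicating inhibition.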
* marks the source's active call; other numbers are inactive results; i = inactive; u = inconclusive; x = not tested or not shown; [ ] = remark or other dose. Only some compounds are listed: those with a hit (about 19% of all), similar ones and a draw of the others. Unless noted, calls follow the shape of the dose curve; as a rule, active = well fitted curve in the direction sought with a large enough effect; inconclusive = small, poorly fitted or top-dose-only effect, or another doubt; inactive = no such curve, though single readings can be large; an effect the other way counts as inactive or inconclusive.

SMILES	HepG2 viability	S-ASM inh	TGFb inhibitor	TDP1 cell noCPT	DT40 TDP1 CPT	IL-1B inflam inh
Cc1ccccc1-c1nn2c(=O)cc(CN3CCN(C(=O)/C=C/c4ccccc4)CC3)nc2s1	-20.3%	x	u	u	16.4µM*	x
CCc1cccc(NC(=O)CN(C)S(=O)(=O)c2ccc3c(c2)n(C)c(=O)c(=O)n3C)c1	-1.9%	x	-5.9%	-23.1%	-25.7%	x
CCc1ccc2c(c1)C(c1ccc([N+](=O)[O-])cc1)=NNC(c1ccc(F)cc1)=N2	-1.0%	-2.7%	0.9%	u	20.6µM*	-53.1*
COc1ccccc1N(CC(=O)NCCSCc1ccccc1)S(C)(=O)=O	-16.3%	3.7%	-2.2%	-22.2%	-23.7%	-5.0
O=C(NC1CCSc2ccccc21)c1ccc(F)cc1 (stereo unspecified)	-3.3%	4.3%	8.7%	-16.4%	-0.2%	-2.6
N#Cc1ccc(S(=O)(=O)NC2CCCCNC2=O)cc1 (stereo unspecified)	20.1%	2.0%	0.1%	-2.8%	15.8%	3.9
O=S(=O)(Nc1nc2ccccc2nc1NCC1CCCO1)c1cccc(Cl)c1 (stereo unspecified)	-13.8%	-1.3%	u	16.4µM*	u	32.5
CC(C)(C)OC(=O)NCCCCCc1nnc(SCc2ccccc2F)o1	0.4%	-3.0%	0.0%	u	u	-51.4*
COc1ccc(Cl)cc1NC(=O)c1cccc([N+](=O)[O-])c1O	-19.9%	-1.3%	11.2µM*	8.2µM*	11.6µM*	-1.0
CCOC(=O)c1c(NC(=O)COC(=O)c2ccc(C)s2)sc2c1CC(C)(C)NC2(C)C	-29.2%	-15.5%	9.0%	18.4µM*	u	-59.3*
O=C(c1ccccc1NS(=O)(=O)c1ccccc1[N+](=O)[O-])N1CCCC1	0.0%	5.5%	21.9%	-11.3%	-16.8%	i
c1ccc2nc3c(cc2c1)CCCCCC3	-20.0%	-1.4%	-6.9%	-15.6%	-12.1%	32.7
CCOC1=C2CN(S(=O)(=O)c3ccc(C)cc3)[C@H](c3cccc4ccccc34)C[C@H]2C(C#N)(C#N)C(C#N)(C#N)C1	-43.1%	x	u	5.8µM*	4.11µM*	-26.3
OC(c1ccc(F)c(F)c1)c1ncc(-c2cccc(C(F)(F)F)c2)[nH]1 (stereo unspecified)	-43.9%	x	u	16.4µM*	u	-11.8
Cc1ccc(N(C(C)C(=O)Nc2ccc3c(c2)OCO3)S(C)(=O)=O)cc1 (stereo unspecified)	11.1%	-0.9%	23.4%	20.6µM*	13µM*	-4.4
O=C(NNc1ccccc1[N+](=O)[O-])Nc1ccc(F)cc1F	-1.2%	-2.8%	3.8%	u	u	-9.4
CCOC(=O)C1CCN(C(=O)CCC(=O)NNc2nc3ccccc3c3nc(C)nn23)CC1	6.7%	2.4%	33.5%	-1.4%	2.1%	15.1
O=C(NCC(=O)N1CCN(Cc2ccccc2)CC1)c1cccs1	-7.6%	-1.6%	-1.1%	3.9%	-6.0%	-1.2
CC1Cc2nc(SCC(=O)Nc3ccc(F)cc3)n(C)c(=O)c2S1 (stereo unspecified)	-3.0%	3.2%	-9.6%	u	23.1µM*	-11.3
CCC(=O)c1ccc(OCCSc2ncccn2)cc1	-26.7%	-1.1%	-5.2%	18.4µM*	u	-5.7
COC(=O)c1cc(OC)c(OC)cc1NC(=S)Nc1cc(Cl)ccc1OC	-0.7%	-1.9%	-27.7%	u	u	-22.2
O=C(O)c1ccc(Sc2nnnn2-c2ccccc2)c([N+](=O)[O-])c1	2.0%	2.1%	-0.9%	-3.8%	-2.3%	0.0
Cc1cc(=O)[nH]c(N/N=C/c2ccc(-c3ccc(F)cc3)o2)n1	-152.7%	33.0%	-18.4%	13µM*	9.2µM*	13.7
CC(=O)NC1C(=O)N(CC(C)C)c2ccccc21 (stereo unspecified)	1.3%	3.7%	0.0%	2.2%	-0.5%	1.5
O=C(c1cnccn1)N1CCC2(CC1)CCN(c1ccccc1)CC2	x	x	x	u	17.8%	x
SMILES	HepG2 viability	S-ASM inh	TGFb inhibitor	TDP1 cell noCPT	DT40 TDP1 CPT	IL-1B inflam inh
CCOC(=O)c1c(NC(=O)CN2C(=O)CN(C)C2=O)sc(C)c1C	-10.3%	-3.1%	0.7%	u	-19.6%	6.6
O=C(Cn1cc(S(=O)(=O)Cc2ccccc2F)c2ccccc21)NCc1ccccc1Cl	1.9%	x	0.0%	u	u	x
O=C(CCC(=O)Nc1ccc(Cl)cc1Cl)N/N=C/c1ccc([N+](=O)[O-])o1	15.8µM*	-14.5%	11.2µM*	2.91µM*	2.59µM*	-77.1*
COc1ccc(-c2c(C)n([O-])c3c([n+]2=O)CCCCC3)cc1OC	-8.0%	1.9%	7.8%	-9.9%	17.5%	-7.6
Cc1ccc(C(=O)NC(=S)Nc2ccccc2N2CCOCC2)cc1C	-12.5%	x	-2.4%	u	25.9µM*	-2.8
CC(=O)Nc1ccc(NC(=O)c2cccc(C(=O)OC(C)C)n2)cc1	-2.7%	-1.2%	-18.9%	u	-7.3%	-23.7
CCOC(=O)N1CCC(NC(=O)c2ccc3c(c2)N(Cc2ccc(Cl)cc2)C(=O)c2ccccc2S3=O)CC1 (stereo unspecified)	4.1%	x	u	23.1µM*	u	x
COCCn1c(=O)c(-c2ccccc2)nc2cnc(N3CCNCC3)nc21	x	x	x	-27.6%	11.3%	x
COc1ccc(N2C(=O)CC(Sc3ncn[nH]3)C2=O)c(OC)c1 (stereo unspecified)	-4.3%	0.2%	u	2.91µM*	2.91µM*	-17.0
O=C(NNC(=O)c1csc(-c2cnccc2C(F)(F)F)n1)c1ccc(C(F)(F)F)cc1	-47.7%	-2.9%	u	16.4µM*	u	99.4
O=C(c1cccc(Cl)c1Cl)N(Cc1ccco1)Cc1cccs1	-27.7%	x	u	11.2µM*	u	x
NC1(C#Cc2ccc3c(=O)c4ccccc4sc3c2)CCCCC1	-33.8%	90.8%	-18.0%	u	25.9µM*	-28.5
Cc1ccc(C)c(Cn2c(=O)n(C)c(=O)c3sccc32)c1	5.6%	0.0%	-8.3%	u	-18.9%	35.6
COc1cc(OC)c(N2CC(C(=O)NCCC3=CCCCC3)CC2=O)cc1Cl (stereo unspecified)	-16.5%	4.0%	-26.1%	u	u	22.9
Cc1cc([N+](=O)[O-])ccc1NCc1ccccc1[N+](=O)[O-]	5.1%	-7.3%	3.2%	-23.8%	-14.8%	-70.9*
Cc1ccc2c(=O)c(C(=O)c3ccccc3)cn(CC(=O)NCc3ccccc3)c2n1	-1.3%	x	u	u	u	x
Cc1sc2ncnc(N3CCC(C(=O)N4CC(C)SC4=Nc4ccc(Cl)cc4)CC3)c2c1C (stereo unspecified)	-27.6%	1.4%	-30.0%	u	u	7.5
